The record followed here is PubChem BioAssay AID463173 (ICCB-Longwood Screening Facility, Harvard Medical School, 2010).

Hit rate of the full screen: of about 52,000 compounds, about 4,300 (8.3%) were called active. Cut-off read from the data, not from the text of the source: active = survival mostly below about 52% (no sharp cut-off); inactive = mostly above about 56%. Shown is part of a subset that was picked to be rich in actives.

This assay has as its system DeltatarO mutant. Description: growth inhibition of S. aureus wild type versus tarO mutant, primary screen, teichoic acid synthesis inhibitors, RN4220, OD600 (AID 463173). The settings on record: OD600, 18 h, active compounds read low, screened at 18.75 µg/mL (by protocol).
For the compound `COc1cccc(-c2nc(S(=O)(=O)c3ccc(Cl)cc3)c(NCc3ccccc3)o2)c1`, the survival was 180% (inactive).

`CCC(C(=O)Nc1ccc(C(=O)OC)cc1)n1c(=O)c(-c2ccccc2NC(C)=O)nc2ccccc21` (centres undefined): the survival was 94% (inactive).

As for `Cc1nc(-c2ccc(F)cc2)sc1CCNC(=O)Cc1ccc(F)cc1`, the survival was 81% (inactive). For `CC(=O)c1cccc(NC(=O)c2sc(-n3nc(C)c(CCC(C)C)c3C)nc2C)c1`, the survival is 53% (inactive).

As for `CCOC(=O)c1c(NC(=O)c2cc(-c3ccc(OC)c(OC)c3)on2)sc(C)c1C`, the survival is 42% (active). `CN(C)c1ccc(CNC(=O)c2cccc(NC(=O)N3CCSc4ncccc43)c2)cc1`: the survival is 94% (inactive). For `O=C1CC(c2c(Cl)cccc2Cl)c2c(ccc3ccccc23)N1` (centres undefined), the survival was 73% (inactive).

Turning to `Cc1cc(C)cc(-n2c(SCC(=O)N3CCC(C)CC3)nc3c([nH]c4ccccc43)c2=O)c1`, the survival was 17% (active). The figure for `COc1cccc(-n2c(-c3ccccc3F)nc3c(cnn3-c3ccc(C)cc3)c2=O)c1` is 75% (inactive); for `CCOC(=O)c1c(-c2ccccc2)oc2ccc(NS(=O)(=O)c3ccc(C)cc3)cc12` it is 83% (inactive); for `CC(C)OCCCN1C(=O)c2[nH]nc(-c3ccccc3O)c2C1c1ccc(OCc2ccccc2)cc1` (centres undefined) it is 28% (active). The figure for `COc1cc(OC)c(N(C)C(=O)c2sc3nc4n(c(=O)c3c2C)CCCC4)cc1Cl` is 53% (inactive); for `COc1ccc(NC(=O)CC2SC(=Nc3ccccc3)N(CCO)C2=O)cc1` (centres undefined) it is 95% (inactive). For the compound `CCOC(=O)c1cc(-c2ccc(C)cc2)n(CC(=O)Nc2ccc(OC)c(Cl)c2)c1C`, the survival is 67% (inactive). Take `Cc1ccc(OCCn2c(C3CC(=O)N(Cc4ccc(F)cc4)C3)nc3ccccc32)c(C)c1` (centres undefined): the survival is 3% (active). Regarding `CCCn1c(NCc2ccc(N(CC)CC)cc2)nc2ccccc21`, the survival was 29% (active). For the compound `Cc1[nH]c2ccccc2c1C1(O)C(=O)Nc2ccc(Cl)cc21` (centres undefined), the survival is 66% (inactive). The figure for `Cc1cccc(-n2cc(-c3ccccc3)c3c(NC(C)C)ncnc32)c1` is 107% (inactive); for `CCOC(=O)c1c(NC(=O)C(C)Oc2ccc(Cl)c(C)c2)sc2c1CCCC2` (centres undefined) it is 42% (active); for `CCOc1ccc(-c2nc(-c3ccccc3)c(-c3ccccc3)[nH]2)cc1OCC` it is 142% (inactive). The result for `Cc1cc(C)c(NC(=O)CSc2ccc(-c3sc(-c4ccccc4)nc3C)nn2)c(C)c1` reads 33% (inactive); that for `CCOC(=O)C1=C(C)NC(=O)NC1C1CC=CCC1` (centres undefined), 111% (inactive); that for `CCc1nnc(NC(=O)c2cc(=O)c3cc(C)c(C)cc3o2)s1`, 36% (active).

As for `Cc1cc(C)cc(NC(=O)c2cc(S(=O)(=O)N3CCCC3)ccc2F)c1`, the survival is 92% (inactive).

On to `COCCNC(=O)CN1C(=O)c2cccnc2Oc2ccc(Cl)cc21`, for which the survival is 85% (inactive). For `COc1ccc(NC(=O)C(C)Sc2nc(C)cc(=O)[nH]2)cc1` (centres undefined), the survival was 101% (inactive). For the compound `COC(=O)c1c(C)sc(-c2c(-c3cccc(Cl)c3)[nH]c3c2c(=O)[nH]c(=O)n3C)c1O`, the survival was 113% (inactive). In the case of `Cc1nn(CCC(=O)Nc2cccc(C#N)c2)c(C)c1S(=O)(=O)N1CCC(C)CC1`, the survival is 89% (inactive).

Consider `O=C(Nc1ccccc1)c1cc2sccc2n1Cc1ccccc1`, for which the survival was 87% (inactive). The result for `Cc1ccc(S(=O)(=O)c2nc(-c3ccccc3)oc2N2CCN(c3ccccc3)CC2)cc1` reads 85% (inactive). The figure for `Cc1ccc(Cn2c(SCC(=O)C(C)(C)C)nc3ccsc3c2=O)cc1` is 77% (inactive); for `COc1ccc(NC(=O)C2CCC(CNS(=O)(=O)c3ccc(Br)s3)CC2)c(OC)c1` (centres undefined) it is 74% (inactive). As to `CCN(C(=O)Cn1c(=O)n(Cc2ccccc2)c(=O)c2c1c1cc(OC)ccc1n2C)c1ccccc1`, the survival was 84% (inactive).

On to `COc1cccc(OCCSc2nc3ccccc3n2CC(=O)N2CCCCC2)c1`, for which the survival was 42% (active). In the case of `CCOC(=O)CSc1nnc(COc2cccc(C)c2)o1`, the survival is 42% (active). For `CCOC(=O)c1cnc2c(C)cc(C)cc2c1Nc1ccc(N2CCOCC2)cc1`, the survival was 14% (active).

Regarding `CC(=O)c1ccc(N2CCN(C(=O)Nc3cn(CC(C)C)c(=O)c4ccccc34)CC2)cc1`, the survival was 80% (inactive). For `CCc1ccc2oc(-c3ccc(C)c(NC(=O)Cc4ccccc4)c3)nc2c1`, the survival was 145% (inactive). Turning to `CCCN(C(=O)c1cc2c(Cl)nc3ccccc3c2s1)c1cccc(C)c1`, the survival is 31% (active). With `CCc1ccc(C(=O)c2cn(CC(=O)NCc3ccc(C)cc3)c3nc(C)ccc3c2=O)cc1`, the survival is 98% (inactive). Turning to `O=C(Cn1c(SCCOc2ccccc2)nc2ccccc21)N1CCOCC1`, the survival was 47% (inactive).

Consider `COc1cc(CSc2ncc(CO)n2Cc2ccc(C)cc2)cc(OC)c1`, for which the survival was 92% (inactive).

As for `COc1ccc(Cl)cc1NC(=O)C1CCN(S(=O)(=O)c2ccc(F)cc2)CC1`, the survival is 43% (active). `CC(C)NC(=O)CCSc1nc(-c2ccc3c(c2)OCO3)cc(C(F)(F)F)n1`: the survival was 57% (inactive). Take `O=C(NC1(C(F)(F)F)NC(=O)N(CCc2ccccc2)C1=O)c1ccccc1F` (centres undefined): the survival is 76% (inactive).

For the compound `CCC(=O)OCCN1C(=O)c2ccccc2C1=O`, the survival was 91% (inactive).

Take `CC1CCN(c2nc3ccc(C(=O)N4CCN(c5ccccc5)CC4)cc3s2)CC1`: the survival is 72% (inactive). The figure for `Cc1ccc(CN(C(=O)COc2ccc(C(C)C)cc2)C2CCS(=O)(=O)C2)o1` (centres undefined) is 87% (inactive); for `CCCCNC(=O)C1CCN(S(=O)(=O)c2cc(Br)cc3c2N(C(=O)CC)CC3)CC1` it is 90% (inactive).

Take `COc1cccc(CNC(=O)CN(C)S(=O)(=O)c2ccc3[nH]c4c(c3c2)CCCC4)c1`: the survival is 75% (inactive). As for `COc1ccc(C(NC(C)=O)c2ccc(OC)cc2)cc1`, the survival is 77% (inactive). The figure for `CC(C)(C)C(=O)Cn1c(=O)n(-c2ccccc2)c(=O)c2c3c(sc21)CCC3` is 80% (inactive). For the compound `Cc1ccc(Cl)cc1NC(=O)Cn1c(=O)n(Cc2ccccc2)c(=O)c2oc3ccccc3c21`, the survival is 81% (inactive). As to `Cc1cc(C)c(NC(=O)Cn2nnc(C(=O)NCc3cccs3)c2N)c(C)c1`, the survival is 91% (inactive). Consider `Cc1cc(C)cc(Nc2nc3cc(Cl)c(Cl)cc3nc2-n2nc(C)cc2C)c1`, for which the survival is 89% (inactive). Take `COc1ccc(S(=O)(=O)N2CCCN(CC(=O)Nc3ccc(OC)cc3OC)CC2)cc1`: the survival was 72% (inactive). Consider `COc1ccccc1OCCn1c(COc2cc(C)ccc2C)nc2ccccc21`, for which the survival is 61% (inactive). On to `COc1ccc(CNC(=O)c2oc3c(c2C)-c2nn(Cc4ccccc4Cl)cc2CC3)cc1`, for which the survival was 89% (inactive).

Consider `CCc1ccc2oc(-c3ccc(NC(=O)c4cccc(Cl)c4Cl)cc3)nc2c1`, for which the survival was 63% (inactive).

As for `CCc1ccccc1NC(=O)C1CCN(c2cnccn2)CC1`, the survival is 43% (inactive).

Regarding `CCOC(=O)c1c(C)oc2ncnc(Nc3cccc(C(F)(F)F)c3)c12`, the survival was 105% (inactive). For the compound `Cc1cc(C)cc(OCC(=O)Nc2nc3c(s2)CC(C(C)(C)C)CC3)c1` (centres undefined), the survival was 107% (inactive). `CCCCOc1ccc(C2=NC(c3ccncc3)=Nc3ccc(OCC)cc3N2)cc1`: the survival is 75% (inactive). As for `Cc1c(C(=O)Nc2ccc(F)c(C(F)(F)F)c2)sc2nc(-c3ccccc3)cn12`, the survival is 105% (inactive). In the case of `Cc1cccc(C(=O)Nc2ccc(C(=O)OCc3cc(=O)n4nc(CC(C)C)sc4n3)cc2)c1`, the survival was 99% (inactive). On to `COc1ccc(-n2c(-c3cccc(F)c3)nc3c(cnn3-c3ccc(C)cc3)c2=O)cc1`, for which the survival is 96% (inactive).

As for `CCC(=O)Nc1ccc(-c2nc3ncccc3o2)cc1C`, the survival was 73% (inactive).

For the compound `Cc1ccn2c(Nc3ccccc3C)c(-c3cccnc3)nc2c1`, the survival is 81% (inactive). Turning to `CC1CCN(c2oc(-c3cccs3)nc2S(=O)(=O)c2ccccc2)CC1`, the survival was 35% (active). Turning to `CC(=O)N1CCOc2cc(S(=O)(=O)NCc3ccccc3Cl)c(Cl)cc21`, the survival is 76% (inactive). On to `Cc1ccccc1C(=O)Nc1nnc(S(=O)(=O)N2c3ccccc3CC2C)s1` (centres undefined), for which the survival is 20% (active). The result for `CCOC(=O)c1c(NC(=O)/C=C/c2ccc(C)cc2)sc(C(C)=O)c1C` reads 79% (inactive); that for `Cc1cccc(-c2nc(CN3CCCC(C(=O)NCc4ccc(Cl)cc4)C3)c(C)o2)c1` (centres undefined), 18% (active); that for `Cc1cccc(NC(=O)CCN2CCC(C)CC2)c1`, 91% (inactive).

Regarding `CCc1cc(C(=O)Nc2cnn(Cc3ccc(F)cc3)c2)no1`, the survival is 50% (inactive). As for `COc1ccc(OC)c(NC(=O)COCc2cc(-c3ccc(F)cc3)on2)c1`, the survival is 93% (inactive). Regarding `Cc1cccc(CCNC(=O)c2nn(C)c3c2CSc2ccccc2-3)c1`, the survival is 77% (inactive). For `N#Cc1ccccc1CSc1nc(N)cc(N)n1`, the survival is 106% (inactive). For the compound `O=C(NCc1cccc(F)c1)C1CCN(c2nn3cc(-c4ccc(F)cc4)nc3s2)CC1`, the survival is 87% (inactive). For `Cc1ccc(CNCc2ccc3c(c2)n(C)c(=O)n3C)cc1`, the survival is 92% (inactive). Regarding `O=C(NCc1cccc(F)c1)c1ccc2nc(CCc3ccccc3)oc2c1`, the survival is 79% (inactive). In the case of `COc1ccccc1NC(=O)c1c(NC(=O)Cc2ccccc2)sc2c1CCC(C(C)(C)C)C2` (centres undefined), the survival was 126% (inactive). In the case of `Cc1c(CCNC(=O)c2c(F)cccc2F)sc2nc(-c3ccc(F)cc3)nn12`, the survival is 117% (inactive). Regarding `N#Cc1c(/N=C/c2ccco2)oc(-c2ccccc2)c1-c1ccccc1`, the survival is 98% (inactive).
